Reference: PubChem BioAssay (EPA / NIEHS)
“And” between values parts separate entries of the source, which are not always exact repeats. Equal entries are not always repeated. Where a structure was tested more than once in an assay, its records may differ in their call. The source made the active and inactive calls. How the source made its calls: active means hit-call score of the fitted dose curve at least 0.9, where 1 is the maximum; inactive means score below 0.9.

Read-out: CD69, CD69 (gene 969)
Assay: BSK_SAg_CD69: BioMAP Diversity Plus: SAg Assay for CD69 Biomarker Activity (AID 2283089)
Settings: primary human HUVEC with PBMC; actives raise or lower the signal
Experimental: BSK_SAg is a cell-based, multiplexed-readout assay that uses umbilical vein endothelium and peripheral blood mononuclear cells, a human vascular primary cell co-culture, with measurements taken at 24 hours after chemical dosing in a 96-well plate.BSK_SAg_CD69 is one of 10 assay component(s) measured or calculated from the BSK_SAg assay. It is designed to make measurements of enzyme-linked immunosorbent assay, a form of binding reporter, as detected with fluorescence intensity signals by Enzyme-linked immunosorbent assay technology.Data from the assay component BSK_SAg_CD69 was analyzed into 1 assay endpoint. This assay endpoint, BSK_SAg_CD69, was analyzed with bidirectional fitting relative to DMSO as the negative control and baseline of activity. Using a type of binding reporter, gain or loss-of-signal activity can be used to understand changes in the signaling as they relate to the gene CD69. Furthermore, this assay endpoint can be referred to as a primary readout, because this assay has produced multiple assay endpoints where this one serves a signaling function. To generalize the intended target to other relatable targets, this assay endpoint is annotated to the cytokine intended target family, where the subfamily is inflammatory factor.
The levels of cell surface (or secreted, indicated by the prefix "s") biomarker endpoints were measured by ELISA. Overt cytotoxicity to cells in confluent adherent cultures (all systems other than the BT system) was assessed by measuring total protein levels using sulforhodamine B (SRB) staining in parallel cultures at the time of biomarker measurements, indicated as SRB endpoints. For proliferation assays for adherent cell types, individual cell types are cultured at sub-confluence and relative cell numbers quantified by SRB staining at time points optimized for each system (48 h: 3C and CASM3C systems; 72 h: BT and HDF3CGF systems; 96 h: SAg system). SRB was performed by staining cells with 0.1% SRB after fixation with 10% TCA and reading wells at 560 nm.Viability and proliferation of PBMC (T cells) was quantified by Alamar Blue reduction for the SAg and BT systems. For PBMC viability (referred to as PBMC Cytotoxicity within the assay endpoint names), cells were plated (75,000/well in a 96-well plate) and then chemical samples added for 1 h before addition of activators, SEB and TSST-1 (20 ng/mL final concentration each). Cells were incubated for 90 h. Then, Alamar Blue (20 uL/well) (Invitrogen, Cat DAL1100) was added for 6 h, and the plates were read with a fluorescence microplate reader at 546/580 nm (excitation/emission). For PBMC proliferation, cells were plated and activated as above but incubated for only 16 h prior to addition of Alamar Blue. Plates were read after 6 h.

SMILES	AC50	outcome
CC1(C)[C@H](C(=O)O[C@H](C#N)c2cccc(Oc3ccccc3)c2)[C@@H]1C=C(Br)Br	2.07 µM (active)	inactive
N#CCCCCC#N		inactive
CC(C)CCCCCCCOC(=O)c1ccccc1C(=O)OCCCCCCCC(C)C		inactive
O=C(CCl)c1ccccc1	6.19 µM (active)	
c1ccc(Nc2ccc3ccccc3c2)cc1		inactive
O=S(=O)(c1ccccc1)c1ccccc1		inactive
Clc1ccc(-c2ccccc2)cc1		inactive
Nc1ccc(-c2ccc(N)c(N)c2)cc1N	12.7 µM (active)	
CC(C)(c1cc(Cl)c(O)c(Cl)c1)c1cc(Cl)c(O)c(Cl)c1	26.3 µM (active)	
CNC(=O)Oc1cc(C)c(SC)c(C)c1		inactive
CC(C)(C)C(O)C(Oc1ccc(-c2ccccc2)cc1)n1cncn1 (centres undefined)		inactive
O=[N+]([O-])C=Cc1ccccc1	20 µM (active)	
COc1ccc(CO)cc1		inactive
CCc1cc(C)cc(CC)c1-c1c(OC(=O)C(C)(C)C)n2n(c1=O)CCOCC2		inactive
Cc1ccc(OP(=O)(Oc2ccc(C)cc2)Oc2ccc(C)cc2)cc1 (tested in a mixture with another compound)	9.8 µM (active)	
O=c1c2ccccc2c(=O)c2c1cc(Cl)c1[nH]c3c([nH]c12)c(Cl)cc1c(=O)c2ccccc2c(=O)c13		inactive
CC(C)CCCCCCCOP(=O)(Oc1ccccc1)Oc1ccccc1	16.7 µM (active)	
CCCC[N+](CCCC)(CCCC)CCCC		inactive
O=P1(NCCCl)OCCCN1CCCl (centres undefined)		inactive

SMILES	AC50	outcome
O=C(O)CCCc1ccc(N(CCCl)CCCl)cc1	23.7 µM (active) and 20 µM (active)	
C=CC(=O)OCC(CC)CCCC (centres undefined)		inactive
CCCOC(=O)c1ccccc1C(=O)OCCC		inactive
CC(C)(C)C(=O)CCl	8.75 µM (active)	
O=c1[nH]c(Cl)c(Cl)cc1Cl		inactive
CCCCCCCCCCCC#N	33.7 µM (active)	
CCC(C)c1cc([N+](=O)[O-])cc([N+](=O)[O-])c1OC(=O)C=C(C)C (centres undefined)	8.09 µM (active)	
CC(C)COP(=O)(OCC(C)C)OCC(C)C		inactive
CC(=O)/C=C/c1ccccc1		inactive
O=C1C=CC(=O)C=C1	20 µM (active) and 22.9 µM (active)	
[Cd+2].[Cl-].[Cl-]	32.4 µM (active) and 30.4 µM (active)	
O=[N+]([O-])c1ccc(Cl)cc1		inactive
O=C1C(Cl)=C(Cl)C(=O)C(Cl)=C1Cl	27.3 µM (active)	
Oc1ccc(C2(c3ccc(O)cc3)c3ccccc3-c3ccccc32)cc1	10.6 µM (active) and 9.45 µM (active)	
C=CCN(CC=C)C(=O)C(Cl)Cl		inactive
COC(C)(C)CCC[C@H](C)C/C=C/C(C)=C/C(=O)OC(C)C	18 µM (active)	
Oc1cc(Cl)ccc1Cl		inactive
COCC(=O)N(c1c(C)cccc1C)N1CCOC1=O		inactive
O=[N+]([O-])O		inactive
